# From PubChem BioAssay AID1159580 (chemical genetic matrix, 2015)
# Where “and” joins values, the source holds several entries; their conditions need not be identical. Identical values can stand only once. Out of some 5,500 compounds screened, about 2,000 (36%) were called active. Inconclusive results (about 18%) are left out. Some of the results follow. A number with no mark means an inactive call. Rule as the data show it: active = normalized growth mostly below about 0.91 (no sharp cut-off); inconclusive = no clear call, values can overlap the other calls; inactive = mostly above about 0.92.
# Test: chemical genetic growth profiling, strain panel (AID 1159580);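 also: tested at 20 µM; growth read once vehicle control cultures reached saturation at 30 °C; 1 = growth at the plate median or of vehicle wells; lower values mean less growth of the strain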
# Conditions: S. cerevisiae deletion strains, growth OD
smiles,measurement,setting,value
COc1cc(C(=O)N2CCOCC2)cc(OC)c1OC,normalized growth,"locus YAL013W, strain DEP1, active compounds read low",1.01
same,normalized growth,"locus YAL021C, strain ccr4, active compounds read low",1.01
same,normalized growth,"locus YAL026C, strain drs2, active compounds read low",0.974
same,normalized growth,"locus YAL030W, strain snc1, active compounds read low",0.984
same,normalized growth,"locus YBL061C, strain skt5, active compounds read low",0.967
same,normalized growth,"locus YBR009C, strain hhf1, active compounds read low",1.01
same,normalized growth,"locus YBR021W, strain FUR4, active compounds read low",0.997
same,normalized growth,"locus YBR023C, strain chs3, active compounds read low",0.971
same,normalized growth,"locus YBR171W, strain sec66, active compounds read low",0.972
same,normalized growth,"locus YBR229C, strain ROT2, active compounds read low",1.01
same,normalized growth,"locus YBR231C, strain swc5, active compounds read low",0.983
same,normalized growth,"locus YBR279W, strain paf1, active compounds read low",0.983
same,normalized growth,"locus YCL011C, strain gbp2, active compounds read low",0.993
same,normalized growth,"locus YCL016C, strain dcc1, active compounds read low",1
same,normalized growth,"locus YCL029C, strain bik1, active compounds read low",0.726 (active)
same,normalized growth,"locus YCL061C, strain MRC1, active compounds read low",0.978
same,normalized growth,"locus YCL069W, strain vba3, active compounds read low",0.972
same,normalized growth,"locus YCR088W, strain abp1, active compounds read low",0.978
same,normalized growth,"locus YDL005C, strain med2, active compounds read low",0.969
same,normalized growth,"locus YDL035C, strain GPR1, active compounds read low",1.02
same,normalized growth,"locus YDL040C, strain nat1, active compounds read low",0.974
same,normalized growth,"locus YDL074C, strain BRE1, active compounds read low",1.01
same,normalized growth,"locus YDL101C, strain DUN1, active compounds read low",1.02
same,normalized growth,"locus YDL134C, strain PPH21, active compounds read low",1.01
same,normalized growth,"locus YDL185W, strain tfp1, active compounds read low",1.01
same,normalized growth,"locus YDL192W, strain arf1, active compounds read low",0.101 (active)
same,normalized growth,"locus YDR001C, strain nth1, active compounds read low",0.98
same,normalized growth,"locus YDR069C, strain doa4, active compounds read low",0.992
same,normalized growth,"locus YDR101C, strain arx1, active compounds read low",0.494 (active)
same,normalized growth,"locus YDR137W, strain rgp1, active compounds read low",0.989
same,normalized growth,"locus YDR150W, strain NUM1, active compounds read low",1.02
same,normalized growth,"locus YDR159W, strain sac3, active compounds read low",0.961
same,normalized growth,"locus YDR162C, strain NBP2, active compounds read low",1
same,normalized growth,"locus YDR195W, strain ref2",0.937
same,normalized growth,"locus YDR297W, strain sur2, active compounds read low",0.999
same,normalized growth,"locus YDR318W, strain mcm21, active compounds read low",0.0684 (active)
same,normalized growth,"locus YDR334W, strain swr1, active compounds read low",0.966
same,normalized growth,"locus YDR335W, strain msn5, active compounds read low",0.979
same,normalized growth,"locus YDR388W, active compounds read low",0.0657 (active)
same,normalized growth,"locus YDR392W, strain spt3, active compounds read low",1.02
same,normalized growth,"locus YDR502C, strain sam2, active compounds read low",0.111 (active)
same,normalized growth,"locus YEL003W, strain gim4, active compounds read low",0.985
same,normalized growth,"locus YEL037C, strain rad23, active compounds read low",0.988
same,normalized growth,"locus YEL061C, strain CIN8 (second series), active compounds read low",0.964
same,normalized growth,"locus YEL061C, strain CIN8, active compounds read low",1
same,normalized growth,"locus YER015W, strain faa2, active compounds read low",0.989
same,normalized growth,"locus YER016W, strain bim1, active compounds read low",0.987
same,normalized growth,"locus YER110C, active compounds read low",0.264 (active)
same,normalized growth,"locus YER111C, strain swi4, active compounds read low",0.945
same,normalized growth,"locus YER155C, strain BEM2 (second series), active compounds read low",0.994
same,normalized growth,"locus YER155C, strain BEM2, active compounds read low",1.01
same,normalized growth,"locus YER167W, strain BCK2, active compounds read low",1.02
same,normalized growth,"locus YFR010W, strain ubp6, active compounds read low",0.962
same,normalized growth,"locus YGL078C, strain dbp3, active compounds read low",0.138 (active)
same,normalized growth,"locus YGL086W, strain mad1, active compounds read low",0.0586 (active)
same,normalized growth,"locus YGL167C, strain pmr1, active compounds read low",0.971
same,normalized growth,"locus YGL173C, strain kem1, active compounds read low",0.985
same,normalized growth,"locus YGL227W, strain vid30, active compounds read low",0.978
same,normalized growth,"locus YGL240W, strain doc1, active compounds read low",0.991
same,normalized growth,"locus YGL248W, strain PDE1, active compounds read low",1.01
same,normalized growth,"locus YGL253W, strain hxk2, active compounds read low",0.97
same,normalized growth,"locus YGR078C, strain PAC10, active compounds read low",1
same,normalized growth,"locus YGR135W, strain pre9, active compounds read low",0.0725 (active)
same,normalized growth,"locus YGR229C, strain SMI1, active compounds read low",1.01
same,normalized growth,"locus YGR252W, strain gcn5, active compounds read low",0.211 (active)
same,normalized growth,"locus YHR013C, strain ard1, active compounds read low",0.997
same,normalized growth,"locus YHR027C, strain rpn1, active compounds read low",0.995
same,normalized growth,"locus YHR030C, strain SLT2, active compounds read low",1.01
same,normalized growth,"locus YHR079C, strain IRE1 (second series), active compounds read low",0.578 (active)
same,normalized growth,"locus YHR079C, strain IRE1, active compounds read low",1.04
same,normalized growth,"locus YHR094C, strain hxt1, active compounds read low",0.127 (active)
same,normalized growth,"locus YHR129C, strain ARP1, active compounds read low",0.998
same,normalized growth,"locus YHR142W, strain chs7, active compounds read low",0.982
same,normalized growth,"locus YHR200W, strain rpn10, active compounds read low",0.122 (active)
same,normalized growth,"locus YIL066C, strain RNR3, active compounds read low",1.02
same,normalized growth,"locus YIL073C, strain SPO22, active compounds read low",1.09
same,normalized growth,"locus YIL125W, strain kgd1, active compounds read low",0.198 (active)
same,normalized growth,"locus YIR030C, strain dcg1, active compounds read low",0.292 (active)
same,normalized growth,"locus YJL092W, strain hpr5, active compounds read low",0.972
same,normalized growth,"locus YJL095W, strain BCK1 (second series), active compounds read low",0.979
same,normalized growth,"locus YJL095W, strain BCK1, active compounds read low",0.991 and 0.987
same,normalized growth,"locus YJL115W, strain asf1, active compounds read low",0.987
same,normalized growth,"locus YJL129C, strain trk1, active compounds read low",0.958
same,normalized growth,"locus YJL134W, strain LCB3, active compounds read low",1.01
same,normalized growth,"locus YJL154C, strain vps35, active compounds read low",0.974
same,normalized growth,"locus YJL164C, strain tpk1, active compounds read low",0.999
same,normalized growth,"locus YJL166W, strain qcr8, active compounds read low",1.02
same,normalized growth,"locus YJL168C, strain set2, active compounds read low",0.202 (active)
same,normalized growth,"locus YJL187C, strain SWE1 (second series), active compounds read low",1.01
same,normalized growth,"locus YJR043C, strain POL32, active compounds read low",1.02
same,normalized growth,"locus YJR066W, strain TOR1, active compounds read low",0.984
